Hits are enriched below; roughly 2.2% of the tested compounds scored in any of these assays.
HGIII-sPLA2 inh – human group III sPLA2 inhibitors, primary screen, biochemical, QFRET, BODIPY PC-A2 liposome substrate; Group 3 secretory phospholipase A2 (Homo sapiens), Q9NZ20; QFRET BODIPY PC-A2 liposome hydrolysis, fluorescence; inhibition, % at 12.2 µM; hit rate 0.56% among 370,000; AID 743126, 2013;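 active = inhibition above mean plus 3 SD of compounds lying within the high and low control bounds, cut at about 19% in these data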;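 also: 0% = median of test compound wells and 100% = no enzyme DMSO wells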
Target sequence (Q9NZ20 whole entry, looked up): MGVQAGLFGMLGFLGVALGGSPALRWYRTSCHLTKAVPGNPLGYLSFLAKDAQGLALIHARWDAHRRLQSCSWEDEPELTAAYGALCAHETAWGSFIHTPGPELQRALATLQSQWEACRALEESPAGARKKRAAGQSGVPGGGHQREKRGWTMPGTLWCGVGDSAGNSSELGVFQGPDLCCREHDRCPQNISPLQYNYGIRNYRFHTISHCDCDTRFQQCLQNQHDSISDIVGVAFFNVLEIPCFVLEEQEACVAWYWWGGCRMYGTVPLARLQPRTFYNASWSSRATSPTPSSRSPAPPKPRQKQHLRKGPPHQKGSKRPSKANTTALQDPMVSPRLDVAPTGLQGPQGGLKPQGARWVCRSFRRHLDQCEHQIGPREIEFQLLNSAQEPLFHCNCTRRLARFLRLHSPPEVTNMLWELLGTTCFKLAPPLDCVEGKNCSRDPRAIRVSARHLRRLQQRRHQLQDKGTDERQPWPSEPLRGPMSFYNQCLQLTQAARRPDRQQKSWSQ
Efflux pump mplx – inhibitors of Candida efflux pumps in yeast, primary screen, S. cerevisiae, Nile Red, multiplex; hit rate 0.44% among 330,000; AID 485275, 2010; S. cerevisiae Candida pump triplex; inhibition, % at 10 µM;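 active = plate passing quality check with inhibition over a set limit, or well fluorescence over plate mean plus 4 SD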;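 also: Nile Red retained in pooled yeast measured as flow cytometry median fluorescence; 0% = buffer negative control and 100% = Enniatin B positive control; higher means more Nile Red kept so more efflux inhibition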
SKN-1 block – suppressors of acrylamide-induced Pgst-4::GFP reporter in worms, primary screen, SKN-1 inhibitor project, whole organism, uHTS, GFP/RFP fluorescence ratio, strain VP596. C. elegans VP596 Pgst-4::GFP/RFP ratio, 24 h. inhibition, % at 21.8 µM. hit rate 0.49% among 360,000. AID 624304, 2012;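 active = interference check ratio from 0.5 to 1.5 plus GFP to RFP signal ratio inhibition reaching or exceeding a fixed threshold, cut at about 30% in these data, passing the limit was not always enough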
Mot1-301 SUMO – yeast Mot1-301 growth rescue at high temperature, primary screen, SUMOylation pathway inhibitor project, S. cerevisiae, ATP luminescence, 38.5C; S. cerevisiae Mot1-301 growth rescue; percent above DMSO median, 100 means doubled; growth rescue, % at 18.8 µM; hit rate 1% among 320,000; AID 2716, 2010;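 active = every valid replicate shows activation above 250% relative to neutral control wells; inactive = the rest, any valid replicate at or below 250%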;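 also: OY570 slx delta 5 strain wells were the positive control but not used for scaling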
sPLA2 confirm – human group III sPLA2 inhibitors, confirmation, biochemical, QFRET, triplicate; shares compounds with HGIII-sPLA2 inh; recombinant hGIII-sPLA2, BODIPY PC-A2 QFRET fluorescence; inhibition, % at 12.2 µM; hit rate 34% among 2,000; AID 743280, 2014;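 active = mean inhibition across triplicates above the hit cutoff set in the earlier primary screen, cut at about 19% in these data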;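 also: 0% = enzyme with DMSO and 100% = DMSO wells lacking enzyme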
535nm interf – 535nm fluorescence optical interference, confirmation, artefact control for HGIII-sPLA2 inhibitor project, biochemical, QFRET. shares compounds with HGIII-sPLA2 inh. BODIPY FL product fluorescence interference. inhibition, % at 12.2 µM. hit rate 8.5% among 2,000. AID 743282, 2014;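 active = average inhibition above the solvent-only control mean plus 3 SD, cut at about 6% in these data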;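 also: 0% = DMSO with substrate plus product and 100% = DMSO with substrate alone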
BODIPY interf DR – 535nm fluorescence optical interference, dose response, artefact control for HGIII-sPLA2 inhibitor project, biochemical, QFRET. AID 743455, 2014. shares compounds with HGIII-sPLA2 inh. 240 tested, under 10 active. IC50, µM. BODIPY FL product fluorescence interference, cell-free;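 active = IC50 at or below 10 µM; inactive = IC50 above 10 µM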
* = called active by the depositor; . = no result shown; ! = a repeat was not active.

SMILES	HGIII-sPLA2 inh	Efflux pump mplx	SKN-1 block	Mot1-301 SUMO	sPLA2 confirm	535nm interf	others
COc1ccc(-c2oc3c4c2C(=O)OCCOC4CCC3)cc1 (configuration not stated)	-3	.	10	.	.	.
CC1CCCC(C)N1S(=O)(=O)c1ccc(Cl)cc1 (configuration not stated)	-3	0	4	-3	.	.
COc1cc([N+](=O)[O-])ccc1N	28*	0	10	-9	2	-4
C[C@H](O)[C@@H]1C(=O)N2CCc3c([nH]c4cccc(-c5ccccc5)c34)[C@@H]2C[C@@H]1N(C)C(=O)C1CCCCC1	-8	.	.	.	.	.
CCn1c(/C=C/c2c(C)n(CC)c3ccccc23)nc2ccccc2c1=O	24*	0	-6	-8	0	-9
O=C(NCc1cc2ccccc2[nH]1)C1CCC(=O)N(CC2CCCCC2)C1 (configuration not stated)	-10	.	11	.	.	.
Cn1cccc1/C=C(\C#N)C(N)=S	8	0	-13	-8	.	.
O=C1c2ccccc2CN1CCSC(=S)N1CCOCC1	21*	0	5	-12	6	-10
COc1ccc(C(=O)Nc2cc(Cl)ccc2OC(=O)c2ccc(OC)cc2)cc1	.	0	-1	-8	.	.
CC(=C/c1ccccc1)/C=N/NC(=O)c1cccs1	-2	0	5	29	.	.
COc1cc(C(C)=O)ccc1OCC(=O)N1CCCC1c1ccc2c(c1)OCCCO2 (configuration not stated)	2	.	-4	.	.	.
COC(=O)c1cc2sccc2n1CC(=O)Nc1ccc(OC)c(OC)c1OC	-6	0	-2	1	.	.
Cn1c(CBr)c(C(=O)c2ccc([N+](=O)[O-])cc2)c(=O)n(C)c1=O	22*	0	-3	-2	5	-4
O=C(CSc1nnc(-c2cccnc2)n1C1CCCCC1)NC1CCCCCC1	3	.	.	.	.	.
CN(CCO)C(=O)c1ccc(-c2nn(C)c(=O)c3ccccc23)cc1	6	0	-11	6	.	.
Cc1c(C2Nc3ccccc3C2C)[nH]c2ccccc12 (configuration not stated)	-1	.	.	.	.	.
O=C(COc1nc2ccccc2nc1N1CCOCC1)Nc1ccc(S(=O)(=O)N2CCCC2)cc1	-31	0	-1	-4	.	.
COc1ccccc1/C=C/C=C1N=C(/C=C/c2ccc(Cl)cc2)OC/1=O	-65	0	10	3	.	.
COC(=O)C1=NN(C(=O)c2ccccc2)C(O)(c2ccc([N+](=O)[O-])cc2)C1 (configuration not stated)	33*	0	-1	9	57*	17*
COCCCNC(=S)N/N=C/c1ccc2c(c1)OCO2	24*	0	19	-27	12	-3
Cc1ccc2sc(C)[n+](CCC(C)S(=O)(=O)[O-])c2c1 (configuration not stated)	20*	0	-7	6	-4	0
Nc1cc(C(=O)OCC(=O)N2CCN(C(=O)COC(=O)c3ccc(Cl)c(N)c3)CC2)ccc1Cl	9	.	1	.	.	.
Cc1cccc(C2Nc3ccccc3C(=O)N2NC(=O)c2ccc([N+](=O)[O-])cc2)n1 (configuration not stated)	3	0	5	-14	.	.
O=C(OCc1ccccc1)C1=NNC2C(=O)N(c3ccccc3)C(=O)C12 (configuration not stated)	23*	0	5	-6	1	-3
CC(C)CNC(=O)COc1ccc2c3c(c(=O)oc2c1)CCC3	21*	0	6	274	-2	-5
SMILES	HGIII-sPLA2 inh	Efflux pump mplx	SKN-1 block	Mot1-301 SUMO	sPLA2 confirm	535nm interf	others
O=C(CCc1nnc(-c2ccccc2)o1)NC1CCCCC1	19*	0	14	6	6	-5
COc1ccc(/C=N/NC2=NS(=O)(=O)c3ccccc32)cc1	-6	0	4	13	.	.
COc1ccc(-c2c(C(=O)c3ccccc3)[nH]c(N)c2C(=O)c2ccc(Br)cc2)cc1OC	26*	.	2	.	20*	-2
Clc1ccc(-n2c(SCc3cccc4ccccc34)nnc2-c2ccccn2)cc1	-7	.	.	.	.	.
COc1ccccc1C1CC(=O)Oc2cc(O)ccc21 (configuration not stated)	9	0	9	.	.	.
CC(NC(=O)/C=C/c1ccco1)c1nc2ccccc2n1Cc1ccccc1F (configuration not stated)	8	0	3	18	.	.
C/C(=N\NC(=O)c1nnn(-c2nonc2N)c1-c1ccccc1)c1ccccc1O	26*	0	0	2	30*	2	BODIPY interf DR=>122
CCOC(=O)C(=O)Nc1ccc([N+](=O)[O-])cc1OC	23*	0	11	-7	-1	-1
Cc1cc(C)n(C(=O)CCC2COc3ccccc3O2)n1 (configuration not stated)	4	0	-13	3	.	.
COc1cc(N=c2ssnc2Cl)c(OC)cc1Cl	23*!	0	20	242	33*	1	BODIPY interf DR=>122
Cc1ccc(NC(=O)CCS(=O)(=O)c2cc3[nH]c(=O)c(=O)[nH]c3cc2C)cc1	1	0	17	0	.	.
Cc1ccc2nc(C)c(CN3CCN(c4ccc([N+](=O)[O-])cc4Cl)CC3)n2c1	-1	0	-9	2	.	.
O=C(NNC(=S)NCc1ccccc1)c1ccccc1OC(F)F	20*	0	4	18	31*	3	BODIPY interf DR=>122
NC(c1csc(NC(=O)Nc2cccc(Cl)c2)n1)c1ccccc1Cl (configuration not stated)	14	.	13	.	.	.
O=C1c2ccccc2C(=O)c2c1ccc(O)c2O	21*	.	11	.	11	-2
CCN(CC)S(=O)(=O)c1cccc(NC(=O)COC(=O)CCc2nc3ccccc3s2)c1	.	0	19	-4	.	.
CNC(=S)NN=C(C)c1ccc(OC)cc1O	27*	.	6	.	31*	4	BODIPY interf DR=>122
CC(C)(C)NC(=S)NNC(=O)c1ccccc1Cl	22*	0	6	-10	23*	-5
O=C(NN1C(=O)c2ccccc2NC1c1ccccn1)c1ccc([N+](=O)[O-])cc1 (configuration not stated)	25*	0	-3	-5	9	-5
O=C(NCCSc1ccc(Br)cc1)c1ccccc1	-2	0	12	-12	.	.
O=C(CCN1CCN(S(=O)(=O)c2ccc(Cl)cc2)CC1)Nc1ccccc1F	-5	0	-3	-17	.	.
Cn1c(=O)c(C(=O)NNC(=O)c2ccccc2Br)c(O)c2ccccc21	30*	1	1	4	2	4

Source: PubChem BioAssay
